These results are taken from PubChem BioAssay (NCI).

Molecules are shown by their SMILES. About 83,000 compounds went through this panel and 20% of them were active in at least one assay; those are over-represented in the sample as a whole.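 48-hour exposure, single concentration, 96-well plates; percent growth endpoint where 0 means no net growth. Active: below 10.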 Unmarked numbers belong to inactive results. The source made the active and inactive calls.

Holding throughout (assay): NCI-60 one-dose screen, 48 h (100 = growth as untreated, 0 = no growth, -100 = all killed)
Conditions in all cases: 10 µM unless noted

The test system of test [1] is HCT-15 colon.
The subject of test [2] is HT29 colon.
For test [3], the system named is SNB-75 CNS.
The test system of test [4] is SNB-19 CNS.
For test [5], the system named is U251 CNS.
Test [6] has as its system PC-3 prostate.
For test [7], the system named is SK-MEL-5 melanoma.
The test system of test [8] is UACC-62 melanoma.
The test system of test [9] is LOX IMVI melanoma.
For test [10], the system named is SK-MEL-28 melanoma.

Regarding `CC1(C)CC(=O)c2c(ccc(C(=O)C[C@@H](N)CO)c2N)O1`, the growth was 4.96% (active) in test [1]; -7.99% (active) in [2]; 63.5% in test [3]; 14% in [4]; 7.09% (active) in [5]; 24.7% in test [6]. In addition, the growth in [7] was 29.4%; in test [8] it was -9.38% (active); in test [9] it was -59% (active); in [10], 17%.
Turning to `O=C1Nc2ccccc2/C1=C/C(=O)c1ccc(N2CCCCC2)cc1`, the growth in test [1] was 79.8%; in [2], 32.8%; in test [3] it was 91.4%; in test [4], 86.5%; in test [5], 52.7%; in test [6], 52.7%. Moreover, the growth in test [7] was 93.2%; in [8] it was 68.6%; in test [9], 43.3%; in test [10], 105%.
For the compound `COc1ccc2c(c1)c(-c1noc(C(=O)c3cn(C)c4ncc(Br)cc34)n1)cn2C`, the growth in test [1] was 68.4%; in test [2], 58%; in [3], -12.8% (active); in [4], 78.7%; in [5], 68.6%; in test [6], 39.7%. The growth in [7] was 50.6%; in test [8], 65.6%; in test [9], 70.9%; in test [10], 71.1%.
For the compound `COc1ncnc2c(-c3ccccc3)cn(COCc3ccccc3)c12`, the growth in test [1] is 42.6%; in test [2], 47.8%; in test [3], 99.8%; in test [4], 78%; in test [5], 60.1%; in test [6] it was 25.2%. Besides, the growth in [7] is 5.61% (active); in test [8], 40.4%; in test [9], 56%; in test [10], 77.9%.
For `Fc1cc2[nH]ncc2c2c3c(c(-c4cn[nH]c4)nc12)CCCC3`, the growth in test [1] is 4.51% (active); in [2], 11%; in test [3], 3.38% (active); in test [4] it was 8.75% (active); in test [5], -1.45% (active); in test [6] it was 7.08% (active). Also, the growth in test [7] was -69.4% (active); in test [8], -48% (active); in test [9] it was 0.769% (active); in test [10], 2.87% (active).
As for `Clc1ccc(/C=N/Nc2nc3ccccc3s2)c(Cl)c1`, the growth in test [1] was 85%; in test [2], 84.1%; in test [3], 84.3%; in [4], 103%; in test [5], 76.3%; in test [6], 79.5%. Moreover, the growth in test [7] was 98.4%; in [8] it was 103%; in [9] it was 84.7%; in [10], 114%.
As to `CCCC(NC(=O)OCc1ccccc1)C(=O)O` (stereo not given), the growth in test [1] is 103%; in test [2], 104%; in [3], 84%; in test [4], 99.4%; in test [5] it was 104%; in [6], 93.8%. In addition, the growth in [7] is 90.1%; in test [8] it was 89.6%; in test [9], 99.5%; in test [10], 92.8%.
Regarding `Cc1ccc(S(=O)(=O)NCCCNc2nccc(-c3c(-c4cccc(F)c4)nc4occn34)n2)cc1`, the growth in test [1] is 73.4%; in test [2] it was 27.8%; in [3] it was 73.5%; in [4], 90.7%; in test [5] it was 70.6%; in test [6], 44.3%. Moreover, the growth in test [7] is 67.2%; in [8], 58.6%; in [9], 57.9%; in test [10] it was 95.9%.
With `C=C(C)[C@@H]1CC[C@]2(C(N)=O)CC[C@]3(C)[C@H](CC[C@@H]4[C@@]5(C)CC[C@H](O)C(C)(C)[C@@H]5CC[C@]43C)[C@@H]12`, the growth in test [1] was 6.36% [100 µM] (active); in test [2], -49.5% [100 µM] (active); in test [3], -39.1% [100 µM] (active); in [4] it was 1.3% [100 µM] (active); in test [5] it was -69.3% [100 µM] (active); in [6] it was -24.5% [100 µM] (active). The growth in test [7] is -39.6% [100 µM] (active); in test [8], -23.2% [100 µM] (active); in test [9] it was -72.8% [100 µM] (active); in test [10], 0.379% [100 µM] (active).
On to `Cc1ccc(S(=O)(=O)Oc2ccc(Br)cc2Br)cc1`, for which the growth in test [1] is 48.5%; in [2], 34.5%; in test [3] it was 64.8%; in test [4], 75.7%; in test [5] it was 48.5%; in test [6] it was 79.4%. The growth in test [7] was 77.9%; in test [8] it was 63.8%; in test [9], 52.3%; in [10], 92.8%.
With `CCOC(=O)c1cc(C#N)n2ncc3ccccc3c12`, the growth in test [1] was 94.3%; in test [2] it was 98%; in [3] it was 72.7%; in test [4], 91.8%; in test [5] it was 93.2%; in [6], 92.8%. Also, the growth in test [7] was 98%; in test [8] it was 91.7%; in test [9], 95.6%; in [10], 101%.
Consider `CC1(C)S[C@@H]2[C@H](NC(=O)[C@H](C(=O)O)c3cccs3)C(=O)N2[C@H]1C(=O)O`, for which the growth in test [1] was 98.7%; in test [2] it was 102%; in test [3], 104%; in test [4], 105%; in test [5], 94.4%; in test [6], 99.2%. Further, the growth was 106% in [7], 102% in test [8], 99.4% in test [9] and 116% in test [10].
`CCCCCn1sc(=O)n(Cc2ccc(CNC(=O)OCc3ccc4cccc(O)c4n3)cc2)c1=O`: the growth in test [1] is -20.5% (active); in test [2] it was -49.2% (active); in test [3] it was -4.62% (active); in test [4], 37%; in [5], 20.1%; in test [6], 3.68% (active). Further, the growth in test [7] was -44.7% (active); in test [8] it was -64.2% (active); in test [9], -91.5% (active); in test [10], -35% (active).
